# Measured values published in PubChem BioAssay (NCATS).
# Records with an inconclusive call do not appear. A call without a number means that no potency is given here. Activity calls are given as the source filed them. Calls follow the shape of the full dose curve. Square brackets hold non-standard residues; d marks the D form. Peptide text beside a SMILES is read from it.
# Columns and labels:
# [1] = Cytotoxicity counterscreen for inhibitors of SARS-CoV-2 cell entry (AID 1645845); conditions: outcome: dose series up to 57.1 µM unless noted; also: nearly all actives have a fitted effect of over 50% in size
# In short: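 48 h compound treatment (after 1 h preincubation), HEK293-ACE2 cells, 37 C/5% CO2; ATP luminescence endpoint; normalized to cell wells and media blanks.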
# [2] = Primary qHTS to identify inhibitors of SARS-CoV-2 cell entry (AID 1645846); conditions: SARS-CoV-2 pseudovirus cell entry assay, luminescence; activity change, negative = inhibition: at 57.1 µM (top of the series) unless noted; also: nearly all actives have a fitted effect of over 45% in size
# In short: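 Using luciferase-reporting pseudoviruses carrying Wuhan-Hu-1 spike, the screen tracks entry into stably ACE2-expressing cells over 48 hr. Activity is expressed relative to spike particles versus particles lacking any fusion protein.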
# Potency is read from the fitted curve at half-maximal effect.
smiles,measurement,setting,value
O=C(NNc1ccccc1)c1ccncc1,Potency,[1],inactive
same,"activity change, negative = inhibition",[2],-19.4%
C[C@@H]1C(=O)OC2[C@H](O)[C@]34[C@H]5C[C@@H](C(C)(C)C)[C@]36[C@@H](OC(=O)[C@@H]6O)O[C@@]4(C(=O)O5)[C@]21O (stereo not given in full),Potency,[1],inactive
same,"activity change, negative = inhibition",[2],-20.5%
CC1(C)SCCN(S(=O)(=O)c2ccc(OCC#CCO)cc2)[C@H]1C(=O)NO,Potency,[1],inactive
same,"activity change, negative = inhibition",[2],-8.73%
O=C(/C=C/c1ccc(Cl)cc1)N1CCC2(CC1)CN(Cc1ccc(Cl)c(Cl)c1)C(=O)O2,Potency,[1],inactive
same,"activity change, negative = inhibition",[2],0.824%
CC(C)(O)c1coc(S(=O)(=O)NC(=O)Nc2c3c(cc4c2CCC4)CCC3)c1,Potency,[1],inactive
same,Potency,[2],inactive
COc1cccc2c1c(O)c(C(=O)N(C)c1ccc(C(F)(F)F)cc1)c(=O)n2C,Potency,[1],inactive
same,"activity change, negative = inhibition",[2],-9.47%
CN(C)C(N)=NC(=N)N,outcome,[1],inactive [setting not given]
same,outcome,[2],inactive [setting not given]
O=C1CC[C@H](N2Cc3c(OCc4ccc(CN5CCOCC5)cc4)cccc3C2=O)C(=O)N1,Potency,[1],inactive
same,"activity change, negative = inhibition",[2],-23.3%
Cc1ccc(NC(=O)Nc2nnc(Sc3ncnc4cc(OCCCN5CCOCC5)ccc34)s2)cc1,Potency,[1],inactive
same,Potency,[2],inactive
CC[C@H]1OC(=O)[C@H](C)[C@@H](O[C@H]2C[C@@](C)(OC)[C@@H](O)[C@H](C)O2)[C@H](C)[C@@H](O[C@@H]2O[C@H](C)C[C@H](N(C)C)[C@H]2O)[C@](C)(O)C[C@@H](C)C(=O)[C@H](C)[C@@H](O)[C@]1(C)O,Potency,[1],inactive
same,Potency,[2],inactive
Cc1cc(-c2nc3cc(F)ccc3s2)ccc1NC(=O)[C@@H](N)CCCCN,Potency,[1],22.4 µM (active)
same,Potency,[2],28.2 µM (active)
Cc1cc(O[C@@H](CCC(F)(F)F)c2ccc(C(=O)NCCC(=O)O)cc2)cc(C)c1-c1ccc(C(C)(C)C)cc1,Potency,[1],inactive
same,"activity change, negative = inhibition",[2],-0.0119%
CCC(=O)NC[C@H](Cc1ccc(OCCc2nc(-c3ccccc3)oc2C)cc1)N/C(C)=C\C(=O)c1ccc(C(F)(F)F)cc1,Potency,[1],inactive
same,"activity change, negative = inhibition",[2],-18.7%
N#Cc1ccnc(Nc2cc(C3CCN(C4COC4)CC3)cc(N3CCC(F)(F)C3)n2)c1,Potency,[1],8.91 µM (active)
same,Potency,[2],3.16 µM (active)
Cc1ccc(NC(=O)[C@H]2CCCN(C(=O)c3c(C)cccc3F)[C@H]2c2ccc(NC3CCCC3)cc2)cc1C(F)(F)F,Potency,[1],inactive
same,"activity change, negative = inhibition",[2],-27.6%
NC[C@H]1O[C@H](O[C@H]2[C@H](O)[C@@H](O[C@H]3O[C@H](CO)[C@@H](O)[C@H](N)[C@H]3O)[C@H](N)C[C@@H]2N)[C@H](N)C[C@@H]1O,Potency,[1],inactive
same,"activity change, negative = inhibition",[2],-8.09%
Nc1nc2cc(-c3ccc4ncc(C(=O)N5CCOCC5)n4c3)ccc2o1,Potency,[1],inactive
same,Potency,[2],inactive
CN1C(=O)[C@@H](NC(=O)c2n[nH]c(Cc3ccccc3)n2)COc2ccccc21,Potency,[1],inactive
same,Potency,[2],inactive
N=C1S/C(=C\c2ccc(-c3ccc4c(c3)C(=O)NC4=O)o2)C(=O)N1c1ccc(Br)cc1,Potency,[1],inactive
same,"activity change, negative = inhibition",[2],-8.86% [at 27.1 µM]
Cn1c(-c2ccccc2C(F)(F)F)nnc1C12CCC(c3noc(C4CC(F)(F)C4)n3)(CC1)CC2,Potency,[1],inactive
same,"activity change, negative = inhibition",[2],-12.8%
O=C(O)CCNc1cc(N2CCc3ccccc3CC2)nc(-c2cccnc2)n1,Potency,[1],inactive
same,Potency,[2],inactive
CONC(=O)c1ccccc1Nc1cc(Nc2cc(C)nn2C(C)C)ncc1Cl,Potency,[1],inactive
same,"activity change, negative = inhibition",[2],-10.2%
O=S(=O)(NCCNC/C=C/c1ccc(Br)cc1)c1cccc2cnccc12,Potency,[1],inactive
same,"activity change, negative = inhibition",[2],-22.5%
Cc1cc(-c2cc(OC(=O)c3ccccc3)ccc2Cl)cc2nnc(Nc3ccc(OCCN4CCCC4)cc3)nc12,Potency,[1],inactive
same,"activity change, negative = inhibition",[2],-21.1% [at 27.1 µM]
C[C@@H]1N=C(N)NC(N(C)C)=N1,Potency,[1],inactive
same,"activity change, negative = inhibition",[2],-14.7%
COC(=O)[C@H]1[C@@H](O)[C@@]2(O)c3c(OC)cc(O[C@@H]4O[C@@H]([C@@H](O)CO)CO[C@H]4OC)cc3O[C@@]2(c2ccc(OC)cc2)[C@@H]1c1ccccc1,Potency,[1],inactive
same,Potency,[2],inactive
CC(C)C[C@@H]1NC(=O)[C@@H](C(C)C)NC(=O)[C@@H]2CCCN2C(=O)[C@@H](CC(=O)O)NC(=O)[C@@H](Cc2c[nH]c3ccccc23)NC1=O (cyclo(L[dW][dD]P[dV])),Potency,[1],inactive
same,"activity change, negative = inhibition",[2],-6.47%
O=C(O)C1=CO[C@@H](O[C@@H]2O[C@H](CO)[C@@H](O)[C@H](O)[C@H]2O)[C@@H]2C(CO)=CC[C@H]12,Potency,[1],inactive
same,Potency,[2],inactive
OC1CCC([C@H](O)C[C@H]2c3c(F)cccc3-c3cncn32)CC1 (stereo not given in full),Potency,[1],inactive
same,Potency,[2],inactive
c1cn2cc(-c3ccc4cn[nH]c4c3)nc(Nc3ccc(N4CCOCC4)cc3)c2n1,Potency,[1],2.82 µM (active)
same,"activity change, negative = inhibition",[2],-27%
